Rows were chosen to be rich in hits. Some 2.3% of all compounds tested hit in one or more screens of this group.
CHRM1 agonist – human M1 muscarinic receptor agonists, primary screen, Fluo-8 calcium fluorescence, CHO-K1 cells, HTS; AID 588814, 2011; hit rate 0.33% among 360,000; Muscarinic acetylcholine receptor M1 (Homo sapiens), P11229; activation, % at 3 µM; CHO-K1 hM1, agonist mode; 0% DMSO, 100% acetylcholine EC100;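 active means activation above the run's mean compound activation plus 3 SD, cut at about 16% in these data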;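 further: peak over basal fluorescence ratio within a 140 s kinetic read after compound addition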
Target sequence (P11229 whole entry, looked up): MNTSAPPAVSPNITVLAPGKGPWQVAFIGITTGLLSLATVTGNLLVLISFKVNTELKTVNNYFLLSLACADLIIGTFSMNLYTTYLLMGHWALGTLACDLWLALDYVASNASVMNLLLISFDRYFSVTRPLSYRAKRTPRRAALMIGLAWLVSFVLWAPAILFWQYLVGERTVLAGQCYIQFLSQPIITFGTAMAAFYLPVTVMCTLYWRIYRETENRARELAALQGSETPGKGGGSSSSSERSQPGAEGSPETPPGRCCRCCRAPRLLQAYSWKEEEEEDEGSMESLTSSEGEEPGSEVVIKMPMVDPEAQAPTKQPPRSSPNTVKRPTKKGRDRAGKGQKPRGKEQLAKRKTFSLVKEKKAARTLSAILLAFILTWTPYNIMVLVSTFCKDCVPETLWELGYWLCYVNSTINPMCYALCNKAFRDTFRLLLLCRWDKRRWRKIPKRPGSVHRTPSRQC
M1 PAM parental – nonselective calcium activators in parental CHO-K1 cells, primary screen, counter-screen for M1 PAM project, cell-based, Fluo-8 calcium fluorescence, full deck, 1536-well. hit rate 0.02% among 360,000. ATP EC20; 0% at ATP EC20, 100% at ATP max. activation, % at 3 µM. AID 602247, 2012;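 active means activation above the run cutoff, the mean activation of all test compounds plus 3 SD, cut at about 40% in these data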;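 further: peak over basal fluorescence ratio in a 140 s read after ATP addition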
CHO-K1 Ca ag – counter-screen for M1 agonists: effect in parental CHO-K1 cells | Fluo-8 calcium fluorescence; scaled to maximal ATP response, vehicle zero | hit rate 0.48% among 360,000 | AID 602248, 2012 | activation, % at 3 µM; in the data active means activation above about 15%;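 further: untransfected CHO-K1 host cells lacking M1 receptor as counterscreen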
M1 PAM – human M1 muscarinic receptor positive allosteric modulators, primary screen, CHO-K1 cells, Fluo-8 calcium fluorescence, 1536-well. Muscarinic acetylcholine receptor M1 (Homo sapiens), P11229. CHO-K1 hM1, ACh EC20; 0% = ACh EC20, 100% = maximal ACh. activation, % at 3 µM. hit rate 0.088% among 360,000; in the data active means activation above about 19%, passing the limit was not always enough
M1 antag – human M1 muscarinic receptor antagonists, primary screen, CHO-K1 cells, Fluo-8 calcium fluorescence, 1536-well | Muscarinic acetylcholine receptor M1 (Homo sapiens), P11229 | CHO-K1 hM1, ACh EC80 antagonist | inhibition, % at 3 µM | hit rate 1.3% among 360,000;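 active means percent inhibition above its own plate's cutoff, namely the mean of that plate's compound wells plus 3 SD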;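 further: peak over basal fluorescence ratio during 140 s after agonist addition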
CHO-K1 Ca antag – M1 antagonist counterscreen hit in parental CHO-K1 cells. hit rate 0.6% among 360,000. inhibition, % at 3 µM. ATP-induced calcium, Fluo-8 fluorescence;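 active means inhibition above a per-plate cutoff, the plate's mean sample inhibition plus 3 SD, cut at about 24% in these data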
Of the large screens only hits and unclear results are named; the others gave an inactive call.

CCOC(=O)c1c(S(=O)(=O)Nc2ccccc2OCC)c(C)n(C)c1C	none
CC(C)N(CCNCC(O)COc1ccc(C(C)(C)c2ccccc2)cc1)C(C)C (centres undefined)	M1 antag 34
Cc1c(OCC(=O)NC2CCN(Cc3ccccc3)CC2)ccc2c3c(c(=O)oc12)CCC3	none
c1ccc(Nc2cccc3ccccc23)cc1	none
CCOC(=O)C1CCN(C(=O)COc2ccc(S(=O)(=O)N3CCOCC3)cc2)CC1	none
O=C(NCCc1cn2ccccc2n1)c1cc(COc2ccc3ncccc3c2)on1	CHO-K1 Ca ag 19, CHO-K1 Ca antag 33
Nc1ncnc2nc(SCc3ccc(Cl)cc3Cl)[nH]c12	none
CN(C)CCCN(Cc1ccccc1)C(=S)Nc1ccc(F)c(Cl)c1	M1 antag 38
Cc1ccc(/C=N/NC(=O)c2ccc3ccccc3c2)s1	CHO-K1 Ca antag 25
Cc1ccc(Cc2c(C)nc3nc(SCC(=O)NCCCN4CCCCC4)nn3c2C)cc1	M1 antag 26.4
Cc1cc(O)ccc1C1(c2ccc(O)cc2C)OC(=O)c2ccccc21	none
O=C1Nc2ccccc2/C1=N\N=C\C1=C(N2CCOCC2)C(=C\c2ccccc2)/CC1	M1 antag 30
CC(C)COC(=O)N1CCCCC1c1cc(C(=O)Nc2ccccc2)no1 (centres undefined)	none
CCCSc1ccc([C@H]2N[C@@](C)(C(=O)OC)[C@H]3C(=O)N(C)C(=O)[C@@H]23)cc1	none
Cc1cc(C)nc(NS(=O)(=O)c2ccc(NC(=O)C3(c4ccc([N+](=O)[O-])cc4)CCCC3)cc2)n1	CHRM1 agonist 24
CCOC(=O)[C@@H]1[C@H]2COc3ccc(Br)cc3[C@H]2N2C(=O)N(c3ccc(Cl)cc3)C(=O)[C@]12C	none
Cc1ccc(N2C(=O)CC(NNc3nc4ccccc4s3)C2=O)cc1 (centres undefined)	CHO-K1 Ca ag 17
CN(c1ccccc1)S(=O)(=O)c1ccc(NC(=O)c2ccccc2)cc1	none
CCOc1ccc(OCC)c(NC(=O)CCNS(=O)(=O)c2cc(Br)cnc2N)c1	none
CCOc1ccccc1CN1CCCC(C(=O)Nc2cccc(-n3cccn3)c2)C1 (centres undefined)	M1 antag 71
Cc1cc(NCc2ccccc2)n2ncc(-c3ccccc3)c2n1	M1 antag 39
Cc1cccc(-n2[nH]c(C)c(C=Nc3ccc4[nH]c(=O)[nH]c4c3)c2=O)c1	CHO-K1 Ca antag 28
CCN(CC)C(=O)c1ccc(COc2ccc(Cl)c(C)c2)o1	M1 antag 32
CC(=O)N1CCc2c(sc(NC(=O)c3ccc([N+](=O)[O-])o3)c2C(N)=O)C1	none
COc1ccc(-c2c(-c3ccc(O)cc3O)n[nH]c2C(F)(F)F)cc1	none
COc1ncnc2c1ncn2CCCN1CCN(Cc2ccc(C)cc2)CC1	M1 antag 28
CCOC(=O)C1CCCN(S(=O)(=O)c2ccc(NC(C)=O)cc2)C1 (centres undefined)	none
CCCn1c(SCC(=O)Nc2ccc3c(c2)OCCO3)n[nH]c1=O	none
Cc1cc(C)nc(/N=C(\N)Nc2cccc(OCc3ccccc3)c2)n1	CHRM1 agonist 26, CHO-K1 Ca ag 46, M1 antag 59
CC(=O)c1cccc(OCc2cc(C(=O)N3CCC(N4CCCCC4)CC3)no2)c1	M1 antag 48
C/C(=N\NC(=O)c1cccc(S(=O)(=O)N2CCCC2)c1)c1ccc(F)cc1	none
O=C(CSc1c2c(nc3ccc(Cl)cc13)CCCC2)NCCCN1CCOCC1	M1 antag 98
CCN1/C(=C/c2ccc3ccccc3[n+]2CCCS(=O)(=O)[O-])C=Cc2cc(C)ccc21	none
CC(C)(C)C(=O)N1CCC[C@H]1C(O)(c1ccccc1)c1ccccc1	none
CCn1c(SCC(=O)Nc2cccc(C)c2)nc2c(c1=O)SC(C)C2 (centres undefined)	CHO-K1 Ca antag 35
Cc1c(C)n(CCO)c2ncnc(Nc3ccc(F)cc3)c12	M1 antag 43
CC1CCCN(C/C=C/c2ccccc2[N+](=O)[O-])C1 (centres undefined)	none
CC(C)(C)c1ccc(C(=O)NC(CC(=O)O)c2ccc(OC3CCCC3)cc2)cc1 (centres undefined)	none
Cc1cccc(OCCCCCn2ccnc2)c1	CHRM1 agonist 17
COc1cccc(NC2=NCCCCC2)c1	none
O=c1oc2ccccc2c(Nc2ccccc2O)c1[N+](=O)[O-]	none
Cc1nnc(SCC(=O)NC2CCCC2)n1-c1ccccc1	none
CN(NC(=O)c1ccccc1Cl)c1ncc(C(F)(F)F)cc1Cl	none
CC(=O)N1CCN(c2ccccc2NC(=O)c2ccc(C#N)cc2F)CC1	none
Cc1cccc(NC(=S)N2CCN(Cc3ccccc3)CC2)c1C	CHRM1 agonist 23
COC(=O)c1c(NC(=O)c2cccc([N+](=O)[O-])c2)sc(C(N)=O)c1C	CHO-K1 Ca antag 29
CCC1Sc2ccc(S(=O)(=O)CCC(=O)Nc3c(Cl)cc(OC)cc3OC)cc2NC1=O (centres undefined)	none
CC(=O)Nc1cc(C(=O)N(C)Cc2ccccc2)ccc1S(=O)(=O)c1ccc(C)cc1	none
COCc1nnc(NC(=O)c2ccc(OC)cc2OC)s1	none
CCN1CCN(c2ccc(NC(=O)c3cc4ccccc4cc3OC)cc2C)CC1	M1 antag 99.3
N#CC1(NC(=O)COc2ccc(S(=O)(=O)N3CCCC3)cc2[N+](=O)[O-])CCCCC1	none
COc1ccc(C(=O)NNC(=S)NC(=O)c2cccs2)cc1	none
CCOC(=O)C1CCCN(C(=O)CCCn2nc(C)n3c(cc4sccc43)c2=O)C1 (centres undefined)	CHRM1 agonist 34.5
C[C@@]12C(=O)N(CC3CC3)CC(=O)N1[C@H](/C=C/c1ccccc1)[C@@H]1C(=O)N(c3ccccc3)C(=O)[C@@H]12	none
CN(CC(=O)Nc1cccc(F)c1)CC(=O)Nc1cccc(S(=O)(=O)N(C)c2ccccc2)c1	none
COc1ccc(OCCOC(=O)Nc2ccccc2)cc1	M1 antag 30.8
CC(=O)Nc1ccc(S(=O)(=O)NCCc2ccc(S(N)(=O)=O)cc2)cc1	none
Cc1cc2c(cc(C(=O)N3CCC(C(=O)N4CCCC4)CC3)n2Cc2c(F)cccc2Cl)o1	M1 antag 30.5
CCCCCSc1nnc(N)s1	M1 PAM 27
Clc1ccccc1-c1ccc2nccn2c1	none
CCOC(=O)COc1coc(CN2CCN(c3ccc(F)cc3)CC2)cc1=O	none
Cc1nn(C)c2nc(-c3cccs3)cc(C(F)(F)F)c12	none
N#C/C(=C\N1CCCCC1)S(=O)(=O)c1ccc(Cl)cc1	none
O=C(C1CCN(Cc2ccc(Cl)cc2)CC1)N1CCN(C(c2ccccc2)c2ccccc2)CC1	M1 antag 99
